sPLA2-III inh = Inhibits HGIII-sPLA2 liposome hydrolysis, primary screen; inhibition, % at 12.2 µM; Q9NZ20; 370,000 compounds, 0.56% hits; AID 743126; QFRET BODIPY PC-A2 liposome hydrolysis, fluorescence;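 active = inhibition above mean plus 3 SD of compounds lying within the high and low control bounds, cut at about 19% in these data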;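 note: 0% = median of test compound wells and 100% = no enzyme DMSO wells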
AHR activator = activates the human aryl hydrocarbon receptor; AHR-responsive luciferase reporter cells, luminescence; activation, % at 5 µM; AID 2796; 320,000 compounds, 2.5% hits; P35869; in the data active = activation above about 47%;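 note: 0% = vehicle wells and 100% = reference agonist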
CR mimetic SO = yeast age-related superoxide inhibition as caloric restriction mimetic; S. cerevisiae aged cells, superoxide DHE fluorescence; active compounds read low; superoxide response (% of plate mean), % at 10 µM; 330,000 compounds, 0.18% hits; AID 2690;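 active = superoxide response under a set limit, about three screen SD below normal, cut at about 65% in these data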;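 note: yeast aged for seven days with compound at 30 °C before DHE staining; 100% = average MFI of all compound-treated wells on the plate with controls excluded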
PLC-beta3 inh = inhibitors of human phospholipase C beta3; AID 720704; inhibition, % at 12.2 µM; Purified PLC-beta3, fluorogenic substrate, fluorescence; 370,000 compounds, 0.18% hits; Q01970; in the data active = inhibition above about 11%;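 note: 0% = median of compound wells on plate and 100% = full blocker control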
HIF activator = HIF pathway transcriptional activation; 300,000 compounds, 0.32% hits; U2OS HRE-luciferase reporter, luminescence; normalized: DMSO 0%, desferrioxamine 100%; AID 1910; activation, % at 7.5 µM (by protocol);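 active = mean activation of at least 10% of the iron chelator positive control signal, with at least half of replicates also reaching 10%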
PLC-gamma1 inh = PLC-gamma1 (human) inhibition, primary screen; P19174; purified PLC-gamma1, fluorogenic substrate, fluorescence; inhibition, % at 12.2 µM; 370,000 compounds, 0.84% hits
PLCg1 ctr = counter-screen for PLC-beta3 inhibitors: inhibitors of human PLC-gamma1 | inhibition, % at 12.3 µM | purified PLC-gamma1, fluorogenic substrate, fluorescence | shares compounds with PLC-gamma1 inh | 3,300 compounds, 3.1% hits | AID 743258
PLCb3 confirm = confirmation of human PLC-beta3 inhibitors | shares compounds with PLC-gamma1 inh | purified PLC-beta3, fluorogenic substrate fluorescence | inhibition, % at 12.3 µM | 3,300 compounds, 1% hits; in the data active = inhibition above about 11%
Active calls of the source: *; · = no result given; ! = not confirmed by another sample. The list is not random: actives were taken first. Their share in the collection is about 3.9%. Cut-off read from the data, not from the text of the source, unless noted: active = inhibition above about 9.5%; inactive = the rest.

SMILES | sPLA2-III inh | AHR activator | CR mimetic SO | PLC-beta3 inh | HIF activator | PLC-gamma1 inh | PLCg1 ctr | PLCb3 confirm
NNc1nc(-c2ccccc2)c2cc(Br)ccc2n1 | 12 | 3 | 98 | -69 | -1 | -47 | · | ·
COc1ccccc1C(=O)Nc1ccc(Cc2ccncc2)cc1 | -4 | 46 | 95 | -4 | · | -5 | · | ·
COc1ccc(C[C@H]2CN3C(=NC[C@@H]3Cc3ccc(O)cc3)N2CCNC(=O)c2ccc(C)c(Br)c2)cc1 | -19 | 3 | · | 2 | 0 | 5 | · | ·
C/C=C/c1ccccc1OCCCN1CCC(C(O)(c2ccccc2)c2ccccc2)CC1 | -24 | · | · | 4 | · | 13* | 1 | 2
O=C(COc1ncnc2ccccc12)NC1CCS(=O)(=O)C1 (stereo not given) | 5 | -3 | 86 | -1 | -1 | 10* | -7 | -2
O[C@H]1C[C@H](c2ccccc2)N(CC2CCCCC2)C[C@@H]1n1cc(C2CC2)nn1 | -4 | · | · | 0 | · | 5 | · | ·
N#CCC(C(=O)c1cccnc1)c1ccccc1 (stereo not given) | -1 | · | · | 11* | · | 1 | 0 | -6
C=CCNc1nc2cc(-c3ccc(C(=O)N4CCOCC4)cc3)sc2c(=O)n1C | 9 | · | · | -98 | · | -73 | · | ·
CNC(=O)CN(Cc1ccccc1)S(=O)(=O)c1ccc(Cl)cc1 | 17 | 0 | 100 | -3 | 1 | -2 | · | ·
COc1ccc(N=C(C)C2=C(O)c3ccccc3C2=O)cc1 | 5 | -2 | 104 | 1 | 0 | 3 | · | ·
COc1ccc(Cl)cc1C(=O)NCc1ccco1 | 2 | -5 | 69 | -5 | 0 | 13* | -5 | -1
O=C(NC(Cc1ccccc1)C(=O)N1CCCCC1)c1ccccc1 (stereo not given) | 14 | 0 | 102 | 6 | 0 | 13* | -6 | -5
C=CCN1[C@@H](C)COc2cccc(N3CCSCC3)c2S1(=O)=O | 10 | · | · | -2 | · | 1 | · | ·
COC(=O)[C@]12C[C@H](CC(=O)NCCCN3CCCC3=O)C(=O)N(Cc3cccc4ccccc34)C1=C[C@H](C(C)(C)C)O[C@@H]2C | -7 | · | · | 0 | · | -1 | · | ·
CCOC(=O)c1c2c(n(C)c1C)C(=O)C(=O)c1ccc(Br)cc1-2 | 3 | 7 | 88 | 0 | -8 | 1 | · | ·
O=C(NCCCN1CCCC1=O)Nc1ccccc1F | 8 | 6 | 103 | -6 | 1 | 11* | -5 | 0
Cc1cc(C)nc(SCc2nnc(SCC(=O)Nc3nc(-c4ccccc4)cs3)n2-c2ccccc2)n1 | 0 | 4 | 101 | 7 | 2 | 11* | -3 | 0
CC1(C)c2ccccc2-c2nc3ccccc3cc2C1O (stereo not given) | -8 | 19 | 87 | -2 | 0 | 11* | -9 | -10
Cc1cc(C(=O)NCC(c2cccs2)N2CCOCC2)ccc1[N+](=O)[O-] (stereo not given) | 6 | 27 | 98 | -7 | -1 | -2 | · | ·
O=C(NN=Cc1ccco1)c1cccnc1 | 14 | · | · | -3 | · | 1 | · | ·
CC(C)(C)c1ccc(/C=N/NC(=S)Nc2cccnc2)cc1 | · | 34 | 108 | · | -3 | · | · | ·
COc1ccc(NC(=O)CN(C)C2CCCCC2)c([N+](=O)[O-])c1 | 14 | -2 | 104 | -1 | 0 | 12* | 2 | 3
COc1ccc(C(=O)NC(C(=O)NCC2CCCO2)C(C)C)cc1 (stereo not given) | 9 | 0 | 92 | 5 | 0 | 10* | -3 | -3
Cc1ccc(C(=O)N=c2sccn2C)cc1S(=O)(=O)N1CCOCC1 | 9 | 16 | 98 | -19 | 0 | -16 | · | ·
O=C1NC(=S)S/C1=C\C=C\c1ccc([N+](=O)[O-])o1 | -11 | · | · | 1 | · | 60* | 32* | -8
SMILES | sPLA2-III inh | AHR activator | CR mimetic SO | PLC-beta3 inh | HIF activator | PLC-gamma1 inh | PLCg1 ctr | PLCb3 confirm
CC1(C(=O)NS(=O)(=O)c2ccccc2Cl)CCN1C(=O)Cc1ccccc1Cl (stereo not given) | -2 | · | · | 6 | · | 12* | -3 | 0
Cc1ccccc1NC(=O)c1ccc(F)c(S(=O)(=O)NCC2CCCO2)c1 (stereo not given) | 7 | 3 | 97 | -12 | -1 | -1 | · | ·
CCOC(=O)CC[C@H]1CC[C@]2(CCCN(C(=O)c3ccc4ccccc4n3)C2)O1 | -1 | · | · | 0 | · | -2 | · | ·
COCC(C)n1c(-c2ccc3c(c2)NC(=O)CO3)csc1=Nc1ccc(OC(F)F)cc1 (stereo not given) | 2 | -1 | 107 | 4 | -1 | 12*! | 4 | 3
COc1cc(CN2CCNC(=O)C2CC(=O)NC2CCC2)cc(OC)c1 (stereo not given) | -2 | 0 | 93 | -12 | 0 | -5 | · | ·
CCOc1ccc(CCNC(=O)c2[nH]c(C)c(C(C)=O)c2C)cc1OCC | 17 | 19 | 116 | -3 | 0 | 9.8* | 2 | 3
Cc1ccc(NC(=O)CSc2nnc(-c3ccc(S(=O)(=O)N4CCCC4)cc3)o2)cc1C | 7 | 4 | 107 | 3 | · | 12* | -5 | -4
O=C1N=C(N2CCCCC2)S/C1=C\c1ccncc1 | 0 | 7 | 100 | 0 | 1 | 2 | · | ·
COc1ccc(Cc2n[nH]c(=S)n2-c2cc(C)ccc2C)cc1OC | 0 | · | · | 3 | · | -1 | · | ·
CCCN(C(=O)CCNC(=O)Cn1cnc2ccccc2c1=O)c1cccc(C)c1 | 13 | 3 | 89 | -3 | 0 | 11* | -4 | -4
COCCCNc1nc2c(c(=O)n(Cc3ccc(OC)cc3)c(=O)n2C)n1C | 15 | 3 | 103 | 3 | 0 | 10* | -2 | -10
Cc1ccc(NS(=O)(=O)c2c(F)cc(F)c(Cl)c2F)cc1S(=O)(=O)N1CCOCC1 | -32 | -1 | 106 | 10 | · | 9.8* | -2 | -3
CC(C)N(Cc1nc(-c2ccccc2)no1)S(=O)(=O)c1ccccc1 | 3 | 7 | 122 | -1 | 0 | 3 | · | ·
Cc1nn(-c2ccccc2)c2[nH]c(=O)c(CNc3ccc(N4CCOCC4)cc3)cc12 | -7 | 4 | 86 | -253 | -12 | -211 | · | ·
CC(=O)Nc1cccc(CP(=O)(c2ccccc2)c2ccccc2)c1 | -2 | -5 | 100 | -1 | 0 | 13* | 1 | 3
Cc1cc(C)nc(NC(=O)CSc2nnnn2-c2ccccc2)n1 | -2 | 26 | 106 | 1 | 0 | 12* | 0 | 2
Nc1nc2nc[nH]c2c(=O)[nH]1 | · | 2 | 97 | · | 0 | · | · | ·
C#CCn1c(S(=O)(=O)Cc2ccc(C)cc2)nc(-c2ccccc2)c1-c1ccccc1 | -1 | -2 | 96 | -2 | -1 | 10* | 1 | -6
CCOC(=O)c1c(C)nc(-c2ccccc2)nc1N | -4 | 31 | 104 | 0 | 3 | -2 | · | ·
